PolyA inhibitor: inhibitors of polyadenylation in S. cerevisiae | S. cerevisiae SKY197-pL101 polyadenylation reporter, beta-gal luminescence; efflux-impaired pdr1/pdr3 knockout yeast; score 100 = 6 SD above DMSO | activity score, % at 12 µM | actives 0.02% (n = 300,000);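 active = lowest replicate activity score at least 50, where 100 means six control SD above control mean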;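 note: yeast exposed to compound for 9 h at 30 °C; higher score means more reporter readthrough which indicates perturbed polyadenylation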
GASC-1 inh: human JMJD2C demethylase inhibition; Q9H3R0; AID 2099; inhibition, % at 2.35 µM; actives 0.069% (n = 330,000); GST-JMJD2C(1-420) H3K9me3 demethylation, DELFIA europium;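 active = more than half of a compound's replicate wells show inhibition beyond 50%, single wells judged on their own value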;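 note: signal counts dimethyl H3K9 product captured on neutravidin plate; 0% = median of DMSO wells and 100% = 0.3 times that DMSO median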
Efflux pump inh: antifungal efflux pump inhibition, Nile Red retention; S. cerevisiae Candida pump triplex; inhibition, % at 10 µM; actives 0.44% (n = 330,000); AID 485275;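 active = plate passing quality check with inhibition over a set limit, or well fluorescence over plate mean plus 4 SD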;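 note: Nile Red retained in pooled yeast measured as flow cytometry median fluorescence; 0% = buffer negative control and 100% = Enniatin B positive control; higher means more Nile Red kept so more efflux inhibition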
NALP1 yeast inh: blocks the NALP1 inflammasome reconstituted in yeast; S. cerevisiae NALP1/ASC/caspase-1 growth, X-gal OD620, 72 h; inhibition, % at 10 µM; actives 0.61% (n = 280,000); AID 2071; in the data active = inhibition mostly above about 24%, no sharp cut-off; inactive = mostly below about 32%
NLRP3 yeast inh: blocks the NALP3 inflammasome reconstituted in yeast; actives 0.39% (n = 330,000); inhibition, % at 10 µM; Yeast reconstituted NLRP3/ASC/caspase-1, beta-gal luminescence, 24 h; AID 2825;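 active = inhibition of 50% or more; inactive = inhibition below 50%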;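 note: plate controls were induced DMSO wells for no effect and uninduced yeast grown without galactose for full effect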
HDAC3 inh: inhibitors of human histone deacetylase 3. AID 2718. recombinant HDAC3, fluorogenic peptide/trypsin coupled, fluorescence. inhibition, % at 8.3 µM. O15379. actives 0.15% (n = 320,000); in the data active = inhibition above about 26%, passing the limit was not always enough
Target sequence (O15379 whole entry, looked up): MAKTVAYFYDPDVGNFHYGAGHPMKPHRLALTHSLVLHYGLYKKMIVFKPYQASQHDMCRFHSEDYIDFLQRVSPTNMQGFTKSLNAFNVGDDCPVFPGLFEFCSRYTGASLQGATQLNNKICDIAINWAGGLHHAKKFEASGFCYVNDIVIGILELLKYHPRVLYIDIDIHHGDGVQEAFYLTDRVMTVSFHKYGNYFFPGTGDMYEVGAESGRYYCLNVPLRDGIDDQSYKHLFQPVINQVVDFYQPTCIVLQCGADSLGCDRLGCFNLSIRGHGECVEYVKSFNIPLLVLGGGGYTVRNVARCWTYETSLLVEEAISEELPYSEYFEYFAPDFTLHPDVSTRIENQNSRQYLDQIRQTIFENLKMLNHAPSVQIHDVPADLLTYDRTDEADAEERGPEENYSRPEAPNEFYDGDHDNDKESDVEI
The depositor's hits bear a star; x = no result given. Most compounds without a hit are left out; they make up all but 1.5% or so of the library.

SMILES | PolyA inhibitor | GASC-1 inh | Efflux pump inh | NALP1 yeast inh | NLRP3 yeast inh | HDAC3 inh
CN(CCOc1ccc(Br)cc1)CC(O)c1ccccc1 (centres undefined) | 4.1 | 1.7 | 5.3* | 5.9 | 5.2 | 2.4
COc1ccc(NCc2ccc(OC)c(OC)c2)cc1 | -0.7 | -13.7 | 7.5* | 6.9 | 5.1 | 0.4
O=C(CSc1ncn[nH]1)NCc1ccccc1 | 16.9 | 15.9 | 0.0 | 27.5* | 6.7 | 5.3
COc1ccc(NC(=O)Nc2ccc(CC(=O)O)cc2)cc1 | 4.3 | -2.6 | 0.0 | 9.7 | 22.9 | 10.3
COc1ccc(C(=O)Nc2nnc(-c3ccco3)s2)cc1 | -1.4 | -3.9 | 0.0 | 44.1 | 6.0 | 2.6
CCC(C)C(Nc1ncnc2scc(-c3ccccc3)c12)C(=O)O (centres undefined) | -8.4 | -16.3 | 0.0 | -45.5 | 10.2 | 3.2
Cc1ccc2nc(C)cc(Nc3ccc4c(c3)OCCO4)c2c1 | 23.3 | 24.2 | 0.1 | 33.1* | 10.5 | 8.6
COc1ccc(C(=O)C(CN2CCOCC2)c2ccccc2)cc1F (centres undefined) | -3.5 | 0.7 | x | 40.7* | x | x
CCOC(=O)CSc1nc2cc3c(cc2cc1C)OCO3 | -18.1 | 0.3 | 0.3 | -9.8 | -3.5 | 1.7
COc1ccc(C(=O)C[n+]2ccc3c(c2)nnn3-c2ccccc2)cc1 | -0.1 | 6.1 | -0.1 | 4.1 | 4.8 | -3.7
CCn1c(COc2ccccc2C)nnc1SCC(=O)OC | -26.9 | -3.3 | -0.1 | 22.3* | -24.6 | 3.5
CCN1CCN(Cc2c(O)ccc3c2O/C(=C\C=C\c2ccccc2)C3=O)CC1 | -16.2 | -6.6 | 0.2 | 17.0 | -4.1 | 2.7
COc1ccc2c(=O)cc(CO)oc2c1 | x | -9.1 | -0.3 | x | -4.6 | -6.1
O=C(CCc1ccccc1)N=C1SC2CS(=O)(=O)CC2N1Cc1ccccc1 (centres undefined) | -18.4 | -7.6 | -0.1 | 29.0 | 8.6 | -0.5
Cc1ccc(CNC(=O)c2cccc(-n3cnnn3)c2)cc1 | 1.5 | 6.4 | -0.2 | 42.9* | -1.1 | -1.6
COc1ccc(C2C3=C(N=C4SCC(=O)N42)c2ccccc2CC3)cc1 (centres undefined) | 8.0 | -3.0 | 0.0 | 38.4* | 8.2 | -1.8
CC(=O)NCCn1c(SCc2ccc(C)cc2C)nc2ccccc2c1=O | -16.7 | 2.9 | 0.1 | -1.2 | 17.9 | 4.6
C=CC[C@@H](CC(=O)NCCO)C(=O)N[C@@H](COC(=O)[C@@H](CC=C)Cc1ccc(F)cc1)Cc1c[nH]c2ccccc12 | x | 0.6 | 0.3 | x | 15.1 | 25.9*
COc1cc(/C=C2\COC/C(=C\c3ccc(O)c(OC)c3)C2=O)ccc1O | 2.3 | -14.7 | -0.1 | -7.6 | 42.7 | 1.2
CC(C)(C)c1ccc(C(=O)NNc2cc(N3CCCCC3)nc(N3CCCCC3)n2)cc1 | -14.0 | -7.7 | 0.1 | 23.9 | 35.6 | -1.3
O=C1c2cnc3nc(SCc4ccccc4)nn3c2CC2c3ccccc3CCN12 (centres undefined) | 114.4* | 3.2 | 0.0 | -3.6 | 26.0 | -3.4
Oc1c(Br)cc(Br)cc1/C=N/Nc1ccc(Cl)nn1 | 2.5 | 14.8 | -3.0 | 40.7* | x | -3.6
CN(C(=O)CN(C)S(=O)(=O)c1ccc(F)cc1)c1c(N)n(Cc2ccccc2)c(=O)[nH]c1=O | -7.9 | -6.6 | 0.2 | x | 2.7 | -0.8
OCCN1CCN(CC/C=C2/c3ccccc3Sc3ccc(Cl)cc32)CC1 | x | x | 0.0 | x | 25.6 | 5.3
O=C(CN1CCN(C(=O)C2CCCO2)CC1)Nc1ccc(Cl)cc1 (centres undefined) | 7.0 | 0.6 | 0.1 | 0.4 | 11.0 | -5.5
SMILES | PolyA inhibitor | GASC-1 inh | Efflux pump inh | NALP1 yeast inh | NLRP3 yeast inh | HDAC3 inh
Cc1ccc(C2=N/C(=C\N3CCCCC3)C(=O)O2)cc1 | 4.2 | 2.0 | -0.1 | 37.7* | 29.9 | 4.7
Cc1ccc(-n2nc(C(=O)NCc3ccc(C)o3)c3c4ccccc4n(C)c3c2=O)cc1 | -5.2 | -0.7 | 0.2 | 38.5* | 10.6 | 2.9
CCCOC(=O)c1ccc(OC(=O)c2ccco2)cc1 | -1.4 | -23.0 | -3.4 | -6.5 | 0.0 | 32.9*
CC1CCCC(NC(=O)COC(=O)c2cc3ccccc3oc2=O)C1C (centres undefined) | x | 4.2 | 0.0 | x | 6.6 | -1.0
O=C(Oc1ccc(-n2cnnn2)cc1)c1ccco1 | 4.3 | -6.3 | 0.0 | 10.3 | 13.2 | 35.6*
COc1cc(C2C(C#N)=C(N)N(c3cccnc3)C3=C2C(=O)CCC3)ccc1O (centres undefined) | 3.9 | -3.9 | -0.1 | -12.2 | -1.2 | -3.7
CCCOC(=O)c1ccc(NC(=O)Oc2ccccc2)cc1 | -5.9 | -3.7 | 0.0 | 22.3* | 11.3 | 2.2
Cc1nc2ccc(NC(=O)c3cc(Cl)ccn3)cc2s1 | -24.4 | 0.9 | 0.3 | 0.7 | 33.9 | -3.9
CCc1nnc(N/N=C/c2ccc(N3CCC(C)CC3)c([N+](=O)[O-])c2)n1N | -29.5 | 10.5 | 0.4 | -0.2 | 21.9 | 12.8
O=C(COC(=O)c1cncc(Br)c1)NCC12CC3CC(CC(C3)C1)C2 | x | x | x | x | 25.2 | x
Cc1cc(OCC(=O)Nc2cc(C(C)(C)C)on2)ccc1[N+](=O)[O-] | 12.7 | 4.1 | 0.3 | 10.4 | 25.0 | 11.1
Cc1nc2ccc(NC(=O)c3cc([N+](=O)[O-])cc([N+](=O)[O-])c3Cl)cc2s1 | x | 5.4 | -0.4 | 57.5* | x | 5.3
O=C1CC(c2ccccc2)CC(=O)N1c1ccc(C(F)(F)F)cc1 | x | x | 0.2 | x | 14.5 | -2.0
COc1cc(C(C(=O)NC2CCCCC2)N(Cc2cccs2)C(=O)Cc2c[nH]c3ccccc23)cc(OC)c1OC (centres undefined) | -8.8 | 52.4* | 0.0 | 0.0 | 0.9 | 2.7
O=C(/C=C/Nc1ccccc1C(=O)O)c1cccs1 | -5.9 | -6.5 | 0.1 | 2.4 | -6.2 | -0.6
C/C(=N\NC(=O)c1ccc(Br)o1)c1cc2c(cc1NC(=O)CCC(=O)O)OCO2 | x | 2.6 | 0.0 | 2.3 | 14.8 | 5.4
CCOc1ccccc1NC(=O)c1ccc(S(=O)(=O)N(C)C)cc1 | 33.5 | 9.0 | -0.1 | 40.9* | 17.0 | -0.4
COC(=O)c1scc(C)c1N/N=C(\C)c1cc(F)c(Cl)cc1F | -15.5 | -21.8 | 0.2 | 42.0* | 5.3 | -4.0
CCC(NC(=O)c1cc(COc2c(F)cccc2F)on1)c1ccncc1 (centres undefined) | 10.7 | -3.3 | -0.1 | 6.9 | 12.4 | -1.9
CCN(CC)CCCN(C(=O)Cn1nnc(-c2ccc(OC)c(OC)c2)n1)C(C(=O)NC(C)(C)C)c1ccc(F)cc1 (centres undefined) | 14.3 | 2.2 | 0.1 | 5.7 | 18.0 | 1.8
O=C(c1cccc(Cl)c1)N1CCN(c2ncnc3c2cnn3-c2ccccc2)CC1 | -14.3 | -7.7 | 0.1 | 24.8* | 13.4 | 1.1
Cc1cc(C)c(C)c(OCCNCc2ccccc2)c1 | 3.8 | 10.8 | 0.0 | 40.6 | 25.9 | -10.6
Cc1nonc1NC(=O)CSc1nnc(-c2ccoc2C)n1-c1cccc(Cl)c1 | 2.0 | -16.2 | -0.1 | 44.5* | 0.8 | 3.1

Screening results from PubChem BioAssay.
